Assay results from PMC7826789 (International Journal of Molecular Sciences, 2021).

Test system: JAK1(JH2domain-pseudokinase)
Conditions: Compound Concentration (nM):1000
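Note: KINOMEscan scanMAX binding as percent activity remaining versus control; lower means stronger binding.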

| SMILES | Percent Control |
| --- | --- |
| COc1ccc2c(-c3ccnc(Nc4cccc(OC(F)(F)F)c4)n3)cnn2n1 [GW810372X] | 7.5% |
| CCS(=O)(=O)c1ccc(OC)c(Nc2ncc(-c3cccc(OC)c3)o2)c1 [GW580509X] | 97% |
| CC1=C(C(=O)Nc2ccc3[nH]ncc3c2)C(c2ccc3ccccc3c2)CC(=O)N1 (stereo not drawn) [GSK270822A] | 90% |
| COc1cccc(-c2c[nH]c3c(N/N=C/c4ccncc4)ncnc23)c1 [GW814408X] | 80% |
| Cl.O=C(Nc1ccc(Oc2ccc3[nH]c(NC(=O)c4ccco4)nc3c2)cc1)Nc1cc(C(F)(F)F)ccc1F [GW683134A] | 90% |
| COC(=O)Nc1nc2ccc(Oc3ccc(NC(=O)Nc4cc(C(F)(F)F)ccc4F)cc3)cc2s1.Cl [GW693917A] | 80% |
| COc1cc(N2CCN(C(C)C)CC2)ccc1Nc1nc(Nc2ccc(F)cc2C(=O)NC[C@@H](O)CO)c2cc[nH]c2n1 [GSK1392956A] | 89% |
| COc1cc2ncn(-c3cc(O[C@H](C)c4ccccc4Cl)c(C(N)=O)s3)c2cc1OC [GSK237701A] | 70% |
| Cl.c1ccc(Cc2nc3ccc(Nc4ncnc5ccccc45)cc3[nH]2)cc1 [GR269666A] | 88% |
| COc1cc(C)c(N(C)C(=O)CN(C)C)cc1Nc1nc(Nc2cccc(F)c2C(N)=O)c2cc[nH]c2n1 [GSK2219385] | 81% |
| NS(=O)(=O)c1ccc(N/N=C2\C(=O)Nc3ccc(C(=O)NCCc4c[nH]cn4)cc32)cc1 [GW300660X] | 20% |
| CCS(=O)(=O)c1ccc(OC)c(Nc2ncc(-c3cccc(F)c3)o2)c1 [GW621970X] | 98% |
| CN(C)CCNC(=O)Nc1ccc(N(C)c2ccnc(Nc3ccc(CS(C)(=O)=O)cc3)n2)cc1.Cl [GW830900A] | 33% |
| COc1cc(/C=N/Nc2ncnc3[nH]ncc23)ccc1O [GW578748X] | 0.6% |
| COc1ccc2cc(-c3c(-c4ccncc4)nc(-c4ccc(S(C)(=O)=O)cc4C)n3C)ccc2c1 [SB-633825] | 75% |
| COc1ccc(COc2ccc(Cc3cnc(N)nc3N)cc2OC)cc1 [GW632580X] | 89% |
| COc1cccc(-n2ncc3c(N/N=C/c4ccncc4)ncnc32)c1 [GW784752X] | 96% |

| SMILES | Percent Control |
| --- | --- |
| CN(C)c1cc2c(Nc3ccc4c(cnn4Cc4ccccc4)c3)ncnc2cn1 [GW282974X] | 92% |
| Cc1cc(O)cc(C)c1/C=C/c1cncc(C(N)=O)c1 [GW435821X] | 59% |
| NS(=O)(=O)c1ccc(N/N=C2\C(=O)Nc3ccc(-c4cnco4)cc32)cc1 [GW276655] | 31% |
| O=C(Nc1n[nH]c2nc(-c3ccc(O)cc3)c(Br)cc12)C1CC1 [SB-725317] | 63% |
| NS(=O)(=O)c1ccc(Nc2ncc(-c3ccccc3)o2)cc1 [GW572399X] | 87% |
| Cl.O=C(O[C@H]1CN[C@H](C#Cc2cc3ncnc(Nc4ccc5c(cnn5Cc5ccccc5)c4)c3s2)C1)N1CCOCC1 [GSK200398A] | 91% |
| COc1ccccc1-c1cc(/C=C2\C(=O)Nc3ncc(Br)cc32)cc(Br)c1O [GW442130X] | 100% |
| CC1=C(C(=O)Nc2ccc3[nH]ncc3c2)C(c2ccc(Cl)c(Cl)c2)CC(=O)N1 (stereo not drawn) [GSK299115A] | 86% |
| COc1cc2ncnc(Nc3ccc4c(cnn4Cc4ccccc4)c3)c2cc1OC.Cl [GW282449A] | 92% |
| O=C1Nc2ccc(C(=O)c3ccco3)cc2C1=Cc1cc(Cl)c(O)c(Cl)c1 [GW406108X] | 7.3% |
| CC(C)COC(=O)c1ccc2c(c1)/C(=C/Nc1ccc(S(N)(=O)=O)cc1)C(=O)N2 [GW416981X] | 56% |
| Cl.O=S1CCN(Cc2ccc(-c3ccc4ncnc(Nc5ccc(OCc6ccccc6)c(F)c5)c4c3)o2)CC1 [GW576924A] | 89% |
| CCn1c(-c2nonc2N)nc2c(C#CC(C)(C)O)nc(OCCNC)cc21.Cl [GSK949675] | 100% |
| COc1cc(C=NNc2ncnc3c2cnn3-c2ccccc2)ccc1O [GW513184X] | 84% |
| Cl.O=C(Nc1ccc(Oc2ccc3[nH]c(NC(=O)c4ccccc4)nc3c2)cc1)Nc1cc(C(F)(F)F)ccc1F [GW709042A] | 96% |
| Nc1ncnc2occ(-c3ccc(NC(=O)Nc4cc(C(F)(F)F)ccc4F)cc3)c12 [GW770249X] | 80% |
